Laboratory results taken from PubChem BioAssay.
Inconclusive results are not listed. Activity calls are given as the source filed them. Unless noted, the limit is not given here; nearly all actives have AC50 up to about 26 µM.

How the values were obtained:
[1] = viability loss in pontine glioma line – cell-based, SU-DIPG-XXV, MIPE5.0, CellTiter-Glo, qHTS, dose response (AID 1347065); conditions: CellTiter-Glo ATP luminescence;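 also: cells exposed to compound for 48 hours before ATP readout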
[2] = JHH-DIPG-1 glioma cell viability, MIPE5.0 library, CellTiter-Glo luminescence, qHTS (AID 1347067); conditions: JHH-DIPG-1 glioma viability, CellTiter-Glo ATP luminescence;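 also: cells exposed to compound for 48 hours before readout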
[3] = growth inhibition of DIPG cells – cell-based, MIPE4.0 library, CellTiter-Glo luminescence, qHTS (AID 1347066; cut-off not given, nearly all actives have AC50 up to about 30 µM;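 also: cells exposed to compound for 48 hours before readout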); conditions: SU-DIPG-VI viability, CellTiter-Glo ATP luminescence
[4] = viability loss in pontine glioma line – cell-based, SU-DIPG-XIII, MIPE4.0, CellTiter-Glo, qHTS, dose response (AID 1347061; cut-off not given, nearly all actives have AC50 up to about 37 µM;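 also: cells exposed to compound for 48 hours before readout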); conditions: CellTiter-Glo ATP luminescence
[5] = viability loss in pontine glioma line – cell-based, SU-DIPG-XIII, MIPE5.0, CellTiter-Glo, qHTS, dose response (AID 1347064; cut-off not given, nearly all actives have AC50 up to about 23 µM;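 as to AC50: cells exposed to compound for 48 hours before the viability read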); conditions: CellTiter-Glo ATP luminescence
[6] = viability loss in pontine glioma line – cell-based, SU-DIPG-XVII, MIPE5.0, CellTiter-Glo, qHTS, dose response (AID 1347060); conditions: CellTiter-Glo ATP luminescence;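 also: cells exposed to compound for 48 hours before viability readout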
[7] = growth inhibition, single agents and combos, LFS_MB_1R, cell-based, cisplatin or BGB combos, synergistic combos for chromothripsis tumors (AID 1671452; in the data active = inhibition above about 80%;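 also: cells exposed for 96 hours before readout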); conditions: LFS_MB_1R medulloblastoma cells, stronger effect = higher value
[8] = growth inhibition, single agents and combos, CRL2098, cell-based, BGB or cisplatin IC20 combos, synergistic combos for chromothripsis tumors (AID 1671454; in the data active = inhibition above about 80%;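 also: cells exposed for 96 h before readout; 0% = vehicle DMSO and 100% = killing by high DMSO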); conditions: CRL2098 osteosarcoma cells, drug combinations, stronger effect = higher value
[9] = growth inhibition, single agents and combos, HD-MB03, cell-based, BGB or cisplatin IC20 combos, synergistic combos for chromothripsis tumors (AID 1671455; in the data active = inhibition above about 83%;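 also: 0% = vehicle DMSO and 100% = high DMSO as cytotoxic control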); conditions: HD-MB03 medulloblastoma cells, stronger effect = higher value
[10] = growth inhibition, single agents and combos, UWB1.289, cell-based, BGB or cisplatin combos, synergistic combos for chromothripsis tumors (AID 1671456; in the data active = inhibition above about 80%;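 also: cells exposed to compound for four days; 0% = vehicle DMSO and 100% = killing by high DMSO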); conditions: UWB1.289 ovarian carcinoma cells, stronger effect = higher value
[11] = growth inhibition, single agents and combos, LFS_MB_2R, cell-based, cisplatin combos, synergistic combos for chromothripsis tumors (AID 1671457; in the data active = inhibition above about 80%;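 also: cells exposed to compound for four days before readout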); conditions: LFS_MB_2R medulloblastoma cells, stronger effect = higher value
[12] = growth inhibition, MDA-MB-436, cell-based, BGB or cisplatin combos, synergistic combos for chromothripsis tumors (AID 1671458; call rule not given here;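 also: cells exposed for 96 hours; 0% = vehicle DMSO and 100% = killing by high DMSO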); conditions: MDA-MB-436 breast carcinoma growth inhibition, drug combinations, stronger effect = higher value
[13] = UWB1.289_BRCA1 ovarian cancer growth, cell-based, BGB or cisplatin combinations (AID 1671459; in the data active = inhibition above about 80%); conditions: UWB1.289 BRCA1 ovarian carcinoma, drug combinations, stronger effect = higher value
[14] = drug combination toxicity in non-malignant astrocytes – cell-based, BGB or cisplatin IC20 combos, cytotoxicity control for chromothriptic childhood tumor combination screen (AID 1671460; in the data active = inhibition above about 80%;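 also: cells exposed to compounds for 96 hours before viability readout; 0% = vehicle and 100% = killing control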); conditions: Human astrocytes, viability inhibition, drug combinations, at 0.5 µM, stronger effect = higher value
[15] = BT084 cell growth, single and combined drugs, ICGC_MB145, cisplatin and BGB IC40 combos (AID 1671461; in the data active = inhibition above about 80%;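 also: cells exposed to drugs for 96 hours; 0% = vehicle DMSO and 100% = high DMSO full killing control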); conditions: BT084 medulloblastoma cells, drug combinations, stronger effect = higher value
[16] = RCMB18 cell growth, single agent and combined, cisplatin and BGB IC40 combos (AID 1671462; in the data active = inhibition above about 80%;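 also: cells exposed to compound for four days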); conditions: RCMB18 medulloblastoma cells, stronger effect = higher value
[17] = CRL1545 cell growth, single agent and combined, cisplatin and BGB IC20 combos (AID 1671464; in the data active = inhibition above about 80%;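 also: cells exposed to compound for 96 hours before readout; 0% = vehicle DMSO and 100% = high DMSO killing control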); conditions: CRL1545 osteosarcoma cells, stronger effect = higher value
[18] = measured here: combination with cisplatin, at 0.5 µM
[19] = measured here: combination with cisplatin, at 5 µM

## O=S(=O)(NCCNC/C=C/c1ccc(Br)cc1)c1cccc2cnccc12
[1]
  AC50: 23.5 µM (active)
[2]
  AC50: 16.6 µM (active)

## CC(C)(Sc1ccc(CCN(CCCCC2CCCCC2)C(=O)NC2CCCCC2)cc1)C(=O)O
[3]
  outcome: inactive

## CC(C)(C)/[N+]([O-])=C/c1ccc(S(=O)(=O)O)cc1S(=O)(=O)O
[4]
  outcome: inactive
[3]
  outcome: inactive

## O=C(c1ccc(Nc2nccc(-c3cc4ccccc4s3)n2)cc1)N1CCC(N2CCCC2)CC1
[4]
  AC50: 23.5 µM (active)
[5]
  AC50: 8.33 µM (active)
[1]
  AC50: 7.42 µM (active)
[3]
  AC50: 18.7 µM (active)
[2]
  AC50: 9.34 µM (active)

## CCOC(=O)C(C)Oc1cccc2c(=O)n(CC(=O)Nc3ccc4c(c3)OCCO4)ccc12 (stereo not given)
[4]
  outcome: inactive
[5]
  AC50: 20.9 µM (active)
[2]
  outcome: inactive

## O=C(O)Cc1cccc(OCCCN(Cc2cccc(C(F)(F)F)c2Cl)CC(c2ccccc2)c2ccccc2)c1
[1]
  AC50: 20.9 µM (active)

## C[C@@H](N)C1CCC(C(=O)Nc2ccncc2)CC1 (stereo not given in full)
[4]
  outcome: inactive
[5]
  outcome: inactive
[1]
  outcome: inactive
[3]
  outcome: inactive
[2]
  outcome: inactive

## CCCC[C@@H](C=O)NC(=O)[C@H](CC(C)C)NC(=O)OCc1ccccc1
[1]
  outcome: inactive
[2]
  outcome: inactive

## Cc1ccccc1C(=O)c1ccc(Nc2ccc(Br)cc2N)cc1Cl
[4]
  outcome: inactive
[5]
  AC50: 20.9 µM (active)
[1]
  AC50: 18.6 µM (active)
[2]
  AC50: 23.5 µM (active)

## Nc1nccc(-c2ccc3noc(-c4ccc(Cl)cc4)c3c2)n1
[1]
  AC50: 20.9 µM (active)
[3]
  outcome: inactive

## Oc1cc(O)cc(/C=C/c2ccc(O)c(O)c2)c1
[4]
  outcome: inactive
[5]
  AC50: 20.9 µM (active)
[2]
  AC50: 16.6 µM (active)

## CNC(=O)[C@H]1O[C@@H](n2cnc3c(NCc4cccc(I)c4)nc(Cl)nc32)[C@H](O)[C@@H]1O
[6]
  AC50: 18.6 µM (active)
[5]
  AC50: 16.6 µM (active)
[2]
  AC50: 23.5 µM (active)

## NC(=O)c1ccc(-c2nc(-c3ccc4c(c3)OCCO4)c(-c3ccccn3)[nH]2)cc1
[5]
  AC50: 13.2 µM (active)
[3]
  outcome: inactive
[2]
  AC50: 20.9 µM (active)

## Cc1cccc(C#Cc2ccccc2)n1
[4]
  outcome: inactive
[3]
  outcome: inactive

## Cc1ccc(NC(=O)c2cccc(N(C)C)c2)cc1NC(=O)c1ccc(O)cc1
[4]
  AC50: 0.662 µM (active)

## O=c1cc(N2CCOCC2)oc2c(-c3ccccc3)cccc12
[4]
  outcome: inactive
[5]
  outcome: inactive

## O=c1ncccn1[C@@H]1O[C@H](CO)[C@@H](O)[C@H]1O
[5]
  outcome: inactive
[1]
  outcome: inactive
[7]; at 0.5 µM
  inhibition: -27.9% (inactive)
[7]; measured here: combination with BGB IC40, at 0.05 µM
  inhibition: -35.3%
[7]; [18]
  inhibition: -51%
[7]; [19]
  inhibition: -58.9%
[8]; at 0.5 µM
  inhibition: -74.1% (inactive)
[8]; measured here: combination with BGB at IC20, at 0.5 µM
  inhibition: -48.3%
[8]; measured here: combination with cisplatin at IC20, at 0.5 µM
  inhibition: -120%
[9]; at 0.5 µM
  inhibition: -21.4% (inactive)
[9]; measured here: combo with BGB at IC20, at 0.5 µM
  inhibition: -26.7%
[9]; measured here: combo with cisplatin at IC20, at 0.5 µM
  inhibition: -23%
[10]; at 0.5 µM
  inhibition: -19.3% (inactive)
[10]; measured here: inhibition with BGB combination, at 0.05 µM
  inhibition: 1.76%
[10]; measured here: inhibition with cisplatin combination, at 0.05 µM
  inhibition: -40%
[11]; at 0.5 µM
  inhibition: -6.18% (inactive)
[11]; [18]
  inhibition: -23.5%
[11]; [19]
  inhibition: -12.7%
[12]; at 0.5 µM
  inhibition: -13.6% (inactive)
[12]; measured here: BGB combination, at 0.5 µM
  inhibition: -17.7%
[12]; measured here: BGB combination, at 5 µM
  inhibition: -15.1%
[12]; measured here: cisplatin combination, at 0.5 µM
  inhibition: -10.4%
[12]; measured here: cisplatin combination, at 5 µM
  inhibition: -7.02%
[13]; BGB combination, concentration series, at 5 µM
  inhibition: -30%
[13]; at 0.5 µM
  inhibition: -19.1% (inactive)
[13]; cisplatin combination, concentration series, at 5 µM
  inhibition: -22.8%
[14]
  inhibition: -3.28% (inactive)
[14]; measured here: combo with BGB IC20
  inhibition: -9.39%
[14]; measured here: combo with cisplatin IC20
  inhibition: 1.77%
[15]; at 0.5 µM
  inhibition: -5.93% (inactive)
[15]; cisplatin combination, at 0.5 µM
  inhibition: -27.2%
[15]; cisplatin combination, at 5 µM
  inhibition: -19.4%
[15]; measured here: BGB IC40 combination 0.05 uM, at 0.05 µM
  inhibition: -6.16%
[15]; single agent, at 5 µM
  inhibition: -11.2%
[16]; at 0.5 µM
  inhibition: -16.2% (inactive)
[16]; cisplatin combo, at 5 µM
  inhibition: -19.8%
[16]; measured here: BGB IC40 combination, at 0.05 µM
  inhibition: 3.99%
[16]; [18]
  inhibition: -35.7%
[16]; single agent, at 5 µM
  inhibition: -29.5%
[17]; at 0.5 µM
  inhibition: -31.3% (inactive)
[17]; measured here: with BGB IC20 combination, at 0.5 µM
  inhibition: -27.5%
[17]; measured here: with cisplatin IC20 combination, at 0.5 µM
  inhibition: -35.4%
[17]; single agent, at 0.05 µM
  inhibition: -12.6%
[17]; single agent, at 5 µM
  inhibition: -36.3%
